Test results: PMC5540273 (PLoS ONE, 2017)

The compounds below were run on PIP5K1A. Conditions: concentration: 1 μM, replicates: in singlicate; n = 1.
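Further: KINOMEscan kinase panel screen.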

Going from `COc1ccc(COc2cc(-n3cnc4ccccc43)sc2C(N)=O)cc1` [GSK1024304] to `C[C@@H](Oc1cc(-n2cnc3ccc(NC(=O)NC(C)(C)C)cc32)sc1C(N)=O)c1ccccc1Cl` [GSK346294], the “%Inh” value rises from 17% to 35%.

Compared with `Cc1nnc(-c2ccc3ncc(-c4ccc(S(C)=O)cc4)n3c2)o1` (stereo not shown), `Cc1nnc(-c2ccc3occ(-c4ccc(C(C)O)cc4)c3c2)o1` (stereo not shown) is lower in “%Inh” value: 2% for the first, 0% for the second.

`COc1ccc(S(=O)(=O)NC2CCN(c3cc(C)nc(Nc4cccc(C#N)c4)n3)CC2)cc1.O=C(O)C(F)(F)F` [GSK1653539] and `COc1ccc(Nc2nccc(N3CCC(NC(=O)Nc4cccc(C(C)=O)c4)C3)n2)cc1` (stereo not shown) [GSK1379731] are the same in “%Inh” value: 0% for the first, 0% for the second.

Going from `Cc1cccc(-c2nc(Nc3ccc4ncsc4c3)c3ccccc3n2)n1` [GW867588] to `c1ccc(-c2n[nH]cc2-c2ccnc3ccccc23)nc1` [GW271431], the “%Inh” value falls from 27% to 0%.

Compared with `c1ccc(-c2cc(-c3c[nH]nc3-c3ccccn3)ccn2)cc1` [GW576604], `N#Cc1ccc(-c2cc(-c3c[nH]nc3-c3ccccn3)ccn2)cc1` [GW693028] is lower in “%Inh” value: 19% for the first, 7% for the second.

Compared with `CCc1nc(-c2cccc(C)c2)c(-c2ccnc(NCc3ccccc3)c2)s1`, `Cc1cccc(-c2nc(-c3ccc(S(C)(=O)=O)cc3)sc2-c2ccncc2)c1` is higher in “%Inh” value: 0% for the first, 22% for the second.

First: COCCNC(=O)c1ccc(-c2cc(C(=O)NC3CC3)cc(F)c2C)cc1 [GW868318]
Second: O=C(Nc1n[nH]c2cc(-c3cccc(F)c3)ccc12)C1CC1 [SB-735464]
The “%Inh” value of the first is lower: 1% for the first, 37% for the second.

Going from `Cl.Oc1cccc(Nc2ccnc3cc(-c4ccncc4)ccc23)c1` [GW494601] to `CC(=O)Nc1ccc(COc2ccc(Nc3ccnc4cc(-c5ccccn5)ccc34)cc2)cc1.Cl` [GW440148], the “%Inh” value falls from 35% to 0%.

Compared with `Cn1cc(-c2ccc3c(c2)CCN3C(=O)Cc2ccccc2Cl)c2c(N)ncnc21` [GSK2608885], `COc1ccc(Nc2ncc(C#N)c(Nc3ccccc3C(N)=O)n2)cc1N1CCN(C)CC1.Cl` [GSK1558669] is higher in “%Inh” value: 0% for the first, 56% for the second.

Going from `CN1c2ccc(CNc3ccc(F)cc3)cc2-c2c(cnn2C)S1(=O)=O` to `O=C(NCCNc1ccnc(Nc2ccc(F)cc2)n1)c1cc2ccccc2s1` [GSK1379874], the “%Inh” value falls from 5% to 0%.

`O=c1cc(N2CCOCC2)nc2n(Cc3cccc(C(F)(F)F)c3)ccn12` [GSK2297543] and `O=c1cc(N2CCOCC2)nc2n(Cc3cccc4ccccc34)ccn12` [GSK2333389] are the same in “%Inh” value: 0% for the first, 0% for the second.

First: Fc1ccc(-c2nn3c(OCC(F)(F)F)cccc3c2-c2ccncc2)cc1 [GW514784]
Second: O=C(Nc1cccc(-c2nn3ncccc3c2-c2ccnc(Nc3cccc(C(F)(F)F)c3)n2)c1)c1c(F)cccc1F [GSK299495]
The “%Inh” value of the first is higher: 50% for the first, 18% for the second.

Going from `COc1cc2c(cc1OC[C@@H](O)CO)ncc1c3ccc(C#N)cc3[nH]c21` to `COc1cc2c(cc1OCCN1CCN(C)CC1)ncc1c3ccc(C#N)cc3[nH]c21`, the “%Inh” value rises from 38% to 57%.

`Nc1nc(-c2ccc3c(N)n[nH]c3c2)cc(N2CCCC2)n1` [GSK2227430] and `O=C(c1ccc(-c2cc(-c3c[nH]nc3-c3ccccn3)ccn2)cc1)N1CCOCC1` [GW812171] are the same in “%Inh” value: 0% for the first, 0% for the second.

Going from `NCC(NC(=O)c1cc(-c2cn[nH]c2)c(-c2ccnc3[nH]ccc23)s1)c1ccccc1.O=C(O)C(F)(F)F.O=C(O)C(F)(F)F` (stereo not shown) [GSK1325775] to `O=C(NCCCN1CCOCC1)c1cccc(Nc2nccc(Nc3ccc(Oc4ccccc4)cc3)n2)c1` [GW663929], the “%Inh” value falls from 50% to 18%.

`CSc1ccc(-c2cc3ncnc(SCC(=O)O)c3s2)cc1` and `COc1ccc(CNC(=O)NC2CCN(c3ccnc(Nc4ccc(OC)cc4)n3)C2)cc1` (stereo not shown) [GSK1379727] are the same in “%Inh” value: 0% for the first, 0% for the second.

`COc1cc(Nc2nccc(N3CCC(NC(=O)c4cccc(NC(C)=O)c4)C3)n2)cc(OC)c1OC` (stereo not shown) [GSK1379754] and `Cc1c(Cn2c(C)nn3c(=O)cc(N4CCOC(C)C4)nc23)cccc1C(F)(F)F` (stereo not shown) [GSK2344444] are the same in “%Inh” value: 0% for the first, 0% for the second.

`CC(C)(C)n1cnc2c(N)ncnc21` [SKF-97359] was tested, and the “%Inh” value was 32%.

Each compound was assayed on PIP5K1C. Conditions: concentration: 1 μM, replicates: in singlicate; n = 1.

Compared with `COc1ccc(COc2cc(-n3cnc4ccccc43)sc2C(N)=O)cc1` [GSK1024304], `C[C@@H](Oc1cc(-n2cnc3ccc(NC(=O)NC(C)(C)C)cc32)sc1C(N)=O)c1ccccc1Cl` [GSK346294] is higher in “%Inh” value: 45% for the first, 48% for the second.

Compared with `Cc1nnc(-c2ccc3ncc(-c4ccc(S(C)=O)cc4)n3c2)o1` (stereo not shown), `Cc1nnc(-c2ccc3occ(-c4ccc(C(C)O)cc4)c3c2)o1` (stereo not shown) is higher in “%Inh” value: 0% for the first, 4% for the second.

First: COc1ccc(S(=O)(=O)NC2CCN(c3cc(C)nc(Nc4cccc(C#N)c4)n3)CC2)cc1.O=C(O)C(F)(F)F [GSK1653539]
Second: COc1ccc(Nc2nccc(N3CCC(NC(=O)Nc4cccc(C(C)=O)c4)C3)n2)cc1 (stereo not shown) [GSK1379731]
The “%Inh” value of the first is lower: 11% for the first, 24% for the second.

First: Cc1cccc(-c2nc(Nc3ccc4ncsc4c3)c3ccccc3n2)n1 [GW867588]
Second: c1ccc(-c2n[nH]cc2-c2ccnc3ccccc23)nc1 [GW271431]
The “%Inh” value of the first is higher: 4% for the first, 0% for the second.

Compared with `c1ccc(-c2cc(-c3c[nH]nc3-c3ccccn3)ccn2)cc1` [GW576604], `N#Cc1ccc(-c2cc(-c3c[nH]nc3-c3ccccn3)ccn2)cc1` [GW693028] is higher in “%Inh” value: 58% for the first, 71% for the second.

Compared with `CCc1nc(-c2cccc(C)c2)c(-c2ccnc(NCc3ccccc3)c2)s1`, `Cc1cccc(-c2nc(-c3ccc(S(C)(=O)=O)cc3)sc2-c2ccncc2)c1` is lower in “%Inh” value: 14% for the first, 2% for the second.

First: COCCNC(=O)c1ccc(-c2cc(C(=O)NC3CC3)cc(F)c2C)cc1 [GW868318]
Second: O=C(Nc1n[nH]c2cc(-c3cccc(F)c3)ccc12)C1CC1 [SB-735464]
The “%Inh” value of the first is lower: 0% for the first, 18% for the second.

Compared with `Cl.Oc1cccc(Nc2ccnc3cc(-c4ccncc4)ccc23)c1` [GW494601], `CC(=O)Nc1ccc(COc2ccc(Nc3ccnc4cc(-c5ccccn5)ccc34)cc2)cc1.Cl` [GW440148] is lower in “%Inh” value: 75% for the first, 44% for the second.

First: Cn1cc(-c2ccc3c(c2)CCN3C(=O)Cc2ccccc2Cl)c2c(N)ncnc21 [GSK2608885]
Second: COc1ccc(Nc2ncc(C#N)c(Nc3ccccc3C(N)=O)n2)cc1N1CCN(C)CC1.Cl [GSK1558669]
The “%Inh” value of the first is lower: 7% for the first, 65% for the second.

Going from `CN1c2ccc(CNc3ccc(F)cc3)cc2-c2c(cnn2C)S1(=O)=O` to `O=C(NCCNc1ccnc(Nc2ccc(F)cc2)n1)c1cc2ccccc2s1` [GSK1379874], the “%Inh” value falls from 23% to 0%.

Going from `O=c1cc(N2CCOCC2)nc2n(Cc3cccc(C(F)(F)F)c3)ccn12` [GSK2297543] to `O=c1cc(N2CCOCC2)nc2n(Cc3cccc4ccccc34)ccn12` [GSK2333389], the “%Inh” value falls from 28% to 0%.

Going from `Fc1ccc(-c2nn3c(OCC(F)(F)F)cccc3c2-c2ccncc2)cc1` [GW514784] to `O=C(Nc1cccc(-c2nn3ncccc3c2-c2ccnc(Nc3cccc(C(F)(F)F)c3)n2)c1)c1c(F)cccc1F` [GSK299495], the “%Inh” value falls from 69% to 37%.

Compared with `COc1cc2c(cc1OC[C@@H](O)CO)ncc1c3ccc(C#N)cc3[nH]c21`, `COc1cc2c(cc1OCCN1CCN(C)CC1)ncc1c3ccc(C#N)cc3[nH]c21` is higher in “%Inh” value: 47% for the first, 55% for the second.

First: Nc1nc(-c2ccc3c(N)n[nH]c3c2)cc(N2CCCC2)n1 [GSK2227430]
Second: O=C(c1ccc(-c2cc(-c3c[nH]nc3-c3ccccn3)ccn2)cc1)N1CCOCC1 [GW812171]
The “%Inh” value of the first is higher: 26% for the first, 0% for the second.

Compared with `NCC(NC(=O)c1cc(-c2cn[nH]c2)c(-c2ccnc3[nH]ccc23)s1)c1ccccc1.O=C(O)C(F)(F)F.O=C(O)C(F)(F)F` (stereo not shown) [GSK1325775], `O=C(NCCCN1CCOCC1)c1cccc(Nc2nccc(Nc3ccc(Oc4ccccc4)cc3)n2)c1` [GW663929] is lower in “%Inh” value: 80% for the first, 0% for the second.

First: CSc1ccc(-c2cc3ncnc(SCC(=O)O)c3s2)cc1
Second: COc1ccc(CNC(=O)NC2CCN(c3ccnc(Nc4ccc(OC)cc4)n3)C2)cc1 (stereo not shown) [GSK1379727]
The “%Inh” value of the first is lower: 0% for the first, 57% for the second.

Compared with `COc1cc(Nc2nccc(N3CCC(NC(=O)c4cccc(NC(C)=O)c4)C3)n2)cc(OC)c1OC` (stereo not shown) [GSK1379754], `Cc1c(Cn2c(C)nn3c(=O)cc(N4CCOC(C)C4)nc23)cccc1C(F)(F)F` (stereo not shown) [GSK2344444] is lower in “%Inh” value: 45% for the first, 0% for the second.

With `CC(C)(C)n1cnc2c(N)ncnc21` [SKF-97359] the “%Inh” value was 51%.
